According to PMC4336329 (PLoS ONE, 2015):
In all, about 310,000 compounds went through this assay and about 2,200 (0.71%) showed an effect of 50% or more. The effect is printed as a negative number. The list comes from a sample in which strong results are over-represented; it also holds similar structures and randomly drawn compounds.

target: human ether-à-go-go-related gene (hERG) potassium channel (human, UniProt Q12809); assay: primary screen, population patch clamp on CHO cells stably expressing hERG; higher = less effect of the substance
Sequence (Q12809 whole entry, looked up): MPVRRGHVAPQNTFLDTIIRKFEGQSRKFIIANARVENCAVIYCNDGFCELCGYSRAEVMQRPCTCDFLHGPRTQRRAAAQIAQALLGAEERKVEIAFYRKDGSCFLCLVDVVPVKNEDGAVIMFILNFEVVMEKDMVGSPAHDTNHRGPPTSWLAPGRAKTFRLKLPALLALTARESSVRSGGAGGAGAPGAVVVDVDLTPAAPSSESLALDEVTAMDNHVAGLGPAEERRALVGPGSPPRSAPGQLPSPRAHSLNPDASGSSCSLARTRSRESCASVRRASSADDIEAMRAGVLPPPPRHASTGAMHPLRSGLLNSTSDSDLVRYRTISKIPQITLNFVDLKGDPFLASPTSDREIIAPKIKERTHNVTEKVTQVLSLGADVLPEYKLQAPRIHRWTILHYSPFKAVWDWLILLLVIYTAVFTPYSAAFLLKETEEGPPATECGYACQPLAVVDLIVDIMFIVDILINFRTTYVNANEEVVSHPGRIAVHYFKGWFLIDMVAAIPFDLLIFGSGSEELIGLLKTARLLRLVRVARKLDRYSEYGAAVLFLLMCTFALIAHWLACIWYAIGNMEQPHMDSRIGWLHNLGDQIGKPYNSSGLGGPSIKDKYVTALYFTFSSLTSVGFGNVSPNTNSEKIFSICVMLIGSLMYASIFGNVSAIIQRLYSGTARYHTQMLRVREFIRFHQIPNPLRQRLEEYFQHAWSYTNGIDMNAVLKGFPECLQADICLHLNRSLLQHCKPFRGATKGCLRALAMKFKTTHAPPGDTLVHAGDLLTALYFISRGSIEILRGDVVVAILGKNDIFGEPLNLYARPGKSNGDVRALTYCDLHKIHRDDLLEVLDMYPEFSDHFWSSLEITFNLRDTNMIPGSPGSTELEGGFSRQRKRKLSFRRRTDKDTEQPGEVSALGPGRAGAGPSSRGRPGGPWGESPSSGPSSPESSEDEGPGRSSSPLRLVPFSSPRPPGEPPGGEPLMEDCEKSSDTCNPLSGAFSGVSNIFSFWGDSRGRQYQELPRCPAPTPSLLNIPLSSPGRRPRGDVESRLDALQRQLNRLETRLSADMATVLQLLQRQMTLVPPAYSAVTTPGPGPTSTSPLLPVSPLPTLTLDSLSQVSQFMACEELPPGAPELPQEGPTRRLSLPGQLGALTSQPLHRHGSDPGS

SMILES	hERG current change (%, negative = inhibition) at 1uM
c1ccc(Cn2ncc3ccccc32)cc1	10.6%
COc1ccccc1S(=O)(=O)Cc1ccc(C(=O)NCCCN2CCN(c3ccc(F)cc3)CC2)o1	-68.3%
O=c1[nH]c(CN2CCN(C/C=C/c3ccccc3)CC2)nc2cc(Cl)ccc12	-108%
O=C(O)CC1(CC(=O)Nc2ccc(C(F)(F)F)cc2)CCCC1	15.6%
Cc1cccn2c(=O)c3cc(C(=O)NCC4CCCO4)c(=N)n(Cc4cccnc4)c3nc12 (stereo not shown)	-96.3%
CC1OC2(OC1C)C(=O)Nc1ccccc12 (stereo not shown)	6.93%
CC(C)C(=O)C1=Cc2cc([N+](=O)[O-])ccc2OC1N1CCOCC1 (stereo not shown)	9.39%
O=C(Nc1ccc(Cl)cc1)Nc1ccc2c(c1)OCO2	12.5%
CC(C)N(CCNC(=O)c1ccc(CS(=O)(=O)c2c(Cl)cccc2Cl)o1)Cc1ccccc1	-3.94%
Cc1ccc(N2C(=O)C(CN3CCCC3)C2c2ccccc2)cc1 (stereo not shown)	-70.6%
O=C(Nc1ccc2c(c1)OCCO2)C1CCN(C(=O)c2ccc([N+](=O)[O-])cc2)CC1	-16.3%
COc1ccc(NC(=O)CN2CCN(S(=O)(=O)c3ccc(Cl)cc3)CC2)cc1	-64.1%
CCOc1ccc(C(=O)COC(C)=O)cc1	9.74%
O=C(CSc1nc2ccccc2c(=O)n1CCCN1CCOCC1)N1CCN(c2ccccc2)CC1	-6.61%
CCCC(O)(CCN1CCOCC1)c1ccc(Br)cc1.Cl (stereo not shown)	7.3%
CN(CCNC(=O)C1CCC(=O)N(Cc2cccc(F)c2)C1)CCc1ccccc1 (stereo not shown)	-14.8%
CON(c1nc(Cl)nc(N(C)C)n1)S(=O)(=O)c1ccccc1Cl	6.38%
O=C(CCS(=O)(=O)Cc1ccccc1)N1CCN(c2ccccc2)CC1	-5.53%
Cc1cc(=O)n(C)c(=O)n1CCCCOc1cccc([N+](=O)[O-])c1	9.25%
O=[N+]([O-])c1ccc(N2CCN(c3ccc(F)cc3)CC2)cc1	5.71%
COc1cccc(C2=NOC(C(=O)Nc3cccnc3Cl)C2)c1OC (stereo not shown)	14.2%
CCCCCc1nnc(NC(=O)C2=COCCO2)s1	6.91%

SMILES	hERG current change (%, negative = inhibition) at 1uM
CN1CCN(S(=O)(=O)c2ccc(N3CCN(C(c4ccccc4)c4ccccc4)CC3)nc2)CC1	18.9%
Cc1ccc(C(=O)c2c3ccc(C(F)(F)F)cc3[n+]([O-])n2CCCC(N)=O)cc1	-39%
CCN1C(=O)/C(=C2\C=Cc3cc(C)ccc3N2CC)OC1=S	14%
Cc1cccc(-n2c(SCC(=O)N(C)C3CCS(=O)(=O)C3)nc3ccccc3c2=O)c1C (stereo not shown)	13.9%
O=C(Nc1ccc(C(=O)O)cc1)/C(=C\c1ccc2c(c1)OCO2)NC(=O)c1ccco1	19.4%
Cc1ccnc(NS(=O)(=O)c2ccc(NS(=O)(=O)c3ccc(Br)cc3)cc2)n1	16.1%
CN(C/C=C/c1ccccc1[N+](=O)[O-])Cc1ccccc1	-8.37%
Cn1nccc1NC(=O)NC(=O)c1c(Cl)cccc1Cl	8.82%
CCCCn1c(=N)n(CC(O)COc2ccccc2)c2ccccc21 (stereo not shown)	-68%
CCN(CC1CCCN(CCc2cccc(OC)c2)C1)C(=O)c1ccoc1 (stereo not shown)	-14.5%
O=C(COc1coc(CN2CCN(c3ccccc3)CC2)cc1=O)Nc1ccccc1	10.3%
O=c1c(C=NCCCO)c(-c2ccccc2)[nH]n1-c1nc2ccccc2s1	-2.36%
Cc1ccc2c(c1)N(C(=O)CCC(=O)NCCCN1CCC(Cc3ccccc3)CC1)CCO2	-78.7%
Oc1cnn(-c2ccccc2)c1	5.96%
CCOC(=O)C1CCCN(CC(O)COC(c2ccccc2)c2ccccc2)C1 (stereo not shown)	-78.8%
Cc1cc(C)nc(SCc2n[nH]c(=S)n2C)n1	7.9%
CCC(=O)Nc1ccc(N2CCN(CC)CC2)c(Cl)c1	8.56%
Cc1ccc(NC(=O)Cn2cnc3ccccc32)cc1C	6.29%
COc1ccc(Sc2ccc(NC(=O)c3ccccc3Cl)cc2C#N)cc1	8.52%
O=C(c1ccco1)N1CCN(Cc2cc(=O)c(OCc3ccc([N+](=O)[O-])cc3)co2)CC1	-29.4%
CCN1CCC(=NNC(=O)CC23CC4CC(CC(C4)C2)C3)CC1	11.5%
Cc1cccc(Cn2c(=O)n(CCCC(=O)NCc3ccco3)c(=O)c3ccccc32)c1	-4.67%

SMILES	hERG current change (%, negative = inhibition) at 1uM
CC(=O)N1CCN(Cc2nc3cc(NC(=O)Nc4ccccc4)ccc3n2C)CC1	15.5%
CSc1ccc(CN2CCN(Cc3ccc([N+](=O)[O-])cc3)CC2)cc1.O=C(O)C(=O)O	-70.5%
COc1cc(CN2CCN(Cc3ccc(C)cc3)CC2)c([N+](=O)[O-])cc1OC.O=C(O)C(=O)O	-73.4%
CCOc1ccc(NS(=O)(=O)c2ccc(NS(=O)(=O)c3ccc(SC)cc3)cc2)cc1	9.23%
O=P1(Nn2cnnc2)C=C(c2ccccc2)OC(c2ccccc2)=C1	-9.39%
COc1ccc(C(=O)NC2CCCCCCC2)cc1OC	9.08%
COc1ccccc1C(=O)Nn1c(C2CCC2)nc2ccccc2c1=O	4.52%
COC(=O)c1ccc(COc2ccc(/C=N/NC(=O)C(=O)Nc3ccc(OC)cc3)cc2OC)o1	9.15%
Cc1ccc(S(=O)(=O)NCC(c2cccnc2)N2CCN(Cc3ccccc3)CC2)cc1 (stereo not shown)	-39.6%
CCOC(=O)N1CCN(C(=O)C2CCCN(c3nc4ccc(OCC)cc4s3)C2)CC1 (stereo not shown)	-3.97%
Cc1ccc2nc(N3CCN(C(=O)c4ccco4)CC3)sc2c1	-7.42%
CC(=O)c1ccccc1NC(=O)COC(=O)c1ccc2c(c1)nc(C)n2-c1ccccc1	20.6%
COc1ccccc1OCC(=O)N1CCCC(N2CCN(c3ccc(F)cc3)CC2)C1 (stereo not shown)	4.57%
Cl.O=C(COc1ccccc1F)NC1CCN(Cc2ccccc2)CC1	-3.6%
CCN1CCN(c2cc(C)c3cc(NC(=S)N(CC)CC)ccc3n2)CC1	-8.83%
COc1ccc(NC(=O)CN2CCCCC2)cc1.O=C(O)C(=O)O	10.6%
CC(=O)c1cccc(CN2CCC(CO)(CCOc3ccccc3)CC2)c1	-3.07%
COc1ccc(C2CC(C(F)(F)F)n3nc(C(=O)N(C)Cc4cn(C)nc4C)c(Cl)c3N2)cc1 (stereo not shown)	-3.33%
Brc1ccc2c(c1)OCCOCCOCCOCCOCCOCCO2	-60%
Cc1ccccc1C(=O)Nc1ccnc(-c2ccncc2)n1	14.1%
S=C(Nc1ccc(Cl)cc1Cl)Nc1ccccc1Oc1ccccc1	12.4%
CCC(C)(C)NC(=O)C(c1ccco1)N(C(=O)Cn1nnc2ccccc21)c1ccc2c(c1)OCO2 (stereo not shown)	13.9%

SMILES	hERG current change (%, negative = inhibition) at 1uM
CN(C(=O)COC(=O)/C=C/c1ccc2ccccc2n1)C1CCS(=O)(=O)C1 (stereo not shown)	12.9%
Cc1ccc(NC(=O)CSc2nnc(-c3ccoc3C)n2CCCN(C)C)cc1Cl	-70.2%
CCOC(=O)C1CCN(C2CC(=O)N(c3ccc(OCC)cc3)C2=O)CC1 (stereo not shown)	2.22%
CCCn1c(=O)c(C(=O)c2ccccc2)nc2ccccc21	-0.484%
COc1cccc(OCC(=O)NNC(=O)c2cccs2)c1	9.89%
CCOC(=O)C1(CCc2ccccc2)CCN(Cc2ccc(NC(C)=O)cc2)CC1	-72.5%
Cc1nonc1OCCNc1ccc([N+](=O)[O-])cc1	-17.1%
CCN1CCCC1CNC(=O)c1cc2cc(F)ccc2[nH]1 (stereo not shown)	-53.8%
O=C(COC(=O)Cc1ccc(Br)cc1)NC1CCCCCC1	11.4%
C/C(=N/NC(=O)CN1CCN(S(=O)(=O)c2ccc(Br)cc2)CC1)c1ccncc1	-44.3%
CCCn1c2ccccc2c2cnn(CC(=O)NCCN(CC)CC)c(=O)c21	-67%
C=CCn1c(SCC(=O)N2CCCC2)nc2c([nH]c3ccccc32)c1=O	5.21%
CCc1cc(=O)oc2cc(C)cc(OC(C)C(=O)NCCCn3ccnc3)c12 (stereo not shown)	2.72%
COc1ccccc1-n1c(-c2ccc(Cl)cc2)c[nH]c1=S	9.1%
N=c1c(C(=O)NCc2ccc(F)cc2)cc2c(=O)n3ccccc3nc2n1Cc1cccnc1	-80.3%
COc1ccccc1C1=NOC(C(=O)N2CCN(C(=O)c3ccco3)CC2)C1 (stereo not shown)	8.33%
CCN1/C(=C/c2ccc3ccccc3[n+]2CCCS(=O)(=O)[O-])C=Cc2cc(C)ccc21	13%
C=CCn1c(SCC(=O)NNC(=O)Nc2ccc(C)cc2)nnc1-c1ccccc1	1.92%
CN(C)CCN(C(=O)C1=COCCO1)c1nc2ccc(Cl)cc2s1.Cl	-62.4%
CC1CCN(CC(=O)Nc2ccccc2C(=O)NC2CC2)CC1	5.31%
CCOC(=O)N1CCC(N2CCCC(C(=O)c3cc(C)c(OC)c(C)c3)C2)CC1 (stereo not shown)	-28.1%
O=C(CCN1CCN(c2ccc(Cl)cc2)CC1)Nc1ccccc1F	5.25%
